Reference: PubChem BioAssay (NCATS)
Inconclusive results are not listed. Active and inactive are the calls of the source. The call rests on the fitted dose curve; in most records, active means well fitted inhibition curve with a large enough effect; inconclusive means small, poorly fitted or top-dose-only effect; inactive means flat fitted curve, though single readings scatter. Peptide text beside a SMILES is read from it.

What was measured:
Assay in all cases: qHTS profiling for inhibitors of Plasmodium falciparum proliferation (AID 504749); further: nearly all actives have a fitted effect of over 60% in size
Settings in all cases: P. falciparum in erythrocytes, SYBR Green DNA, 72 h; series mostly up to 28.7 µM
[1] = tested on: DIV17
In short: (§1)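 Fluorescence of SYBR Green-bound parasite DNA, read at 485/535 nm, served as the growth measure. Infected erythrocytes were cultured with compound 72 h; artemisinin (0.29 uM) and DMSO wells defined the normalization range.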

[2] = tested on: DIV30
In short: as §1

[3] = tested on: Dd2
In short: as §1

[4] = tested on: ECU
In short: as §1

[5] = tested on: FAB9
In short: as §1

[6] = tested on: GB4
In short: as §1

[7] = tested on: HB3
In short: as §1

[8] = tested on: ICS
In short: as §1

[9] = tested on: JCK
In short: as §1

[10] = tested on: N140
In short: as §1

Measured: Potency

CC(C)(S)[C@@H](N)C(=O)O
inactive: all assays above

Cc1cc2cc3c(C)cc(=O)oc3c(C)c2o1
inactive: all assays above

C=CCc1cc(OC)c(O)c(C(=O)NCCO)c1
inactive: all assays above

CCCc1cc(=O)[nH]c(=S)[nH]1
inactive: all assays above

Cc1ncc([N+](=O)[O-])n1CC(C)O (stereo not given)
inactive: all assays above

Nc1ccc(S(N)(=O)=O)cc1
inactive: all assays above

CCC(C)(Oc1ccc(C2(c3ccc(OC(C)(CC)C(=O)O)cc3)CCCCC2)cc1)C(=O)O (stereo not given)
inactive: all assays above

CCC1=C(C)CN(C(=O)NCCc2ccc(S(=O)(=O)NC(=O)NC3CCC(C)CC3)cc2)C1=O (stereo not given)
inactive: all assays above

N[C@@H](Cc1cc(I)c(Oc2cc(I)c(O)c(I)c2)c(I)c1)C(=O)O
inactive: all assays above

C[C@H](Cn1cnc2c(N)ncnc21)OCP(=O)(O)O
inactive: all assays above

CC1(C)NC(=O)N(c2ccc([N+](=O)[O-])c(C(F)(F)F)c2)C1=O
inactive: all assays above

O=C(O)c1cccnc1Nc1cccc(C(F)(F)F)c1
inactive: all assays above

O=C(O)c1cc(=O)c2c(OCC(O)COc3cccc4oc(C(=O)O)cc(=O)c34)cccc2o1
inactive: all assays above

CS(=O)(=O)OCCCCOS(C)(=O)=O
inactive: all assays above

c1ccc2[nH]c(-c3cscn3)nc2c1
inactive: all assays above

COc1ccc(C2(C#N)CCC(C(=O)O)CC2)cc1OC1CCCC1 (stereo not given)
inactive: all assays above

COC(=O)[C@H](Cc1ccccc1)NC(=O)[C@@H](N)CC(=O)O (H-Asp-Phe-OMe)
inactive: all assays above

C[Se]CCC(N)C(=O)O (stereo not given)
inactive: all assays above

CN(C)CCc1c[nH]c2ccc(Cn3cncn3)cc12
inactive: all assays above

Nc1cccc2c1CN(C1CCC(=O)NC1=O)C2=O (stereo not given)
inactive: all assays above

O=P(O)(O)C(O)(Cn1ccnc1)P(=O)(O)O
inactive: all assays above
